# Screens: PubChem BioAssay, National Center for Advancing Translational Sciences (NCATS)
# LASV entry inh = blocks Lassa virus binding or cell entry; Lassa virus pseudotyped entry inhibition, cell-based qHTS; 18,000 tested, 4.1% active; Potency, µM (series often up to 49.2 µM), without a hit: at the highest dose activity change, negative = inhibition, most hits filed as inhibitors
# Marburg entry = inhibitors of Marburg virus binding or entry into cells; Potency, µM (titrated, usually from 49.2 µM), inactives show at the highest dose activity change, negative = inhibition, actives largely listed as inhibitors; 18,000 tested, 6.5% active; Marburg virus pseudotype entry/binding inhibition, cell-based
# An asterisk follows results filed as active; ? = inconclusive; · = no result shown; ! = not active in a repeat; [ ] = another dose, or the depositor's remark. Most compounds without a hit are left out; they make up all but 8.6% or so of the library. Calls follow the shape of the full dose curve; tested in HEK293 cells. % is scaled to controls: 0 for no effect and ±100 for the full control effect; potency is read from the fitted curve at half-maximal effect.
SMILES,LASV entry inh,Marburg entry
Cc1cc2c(nc1C)CCCN2CC(O)CN1CCCc2nc(-c3ccc(Br)cc3)ccc21 (stereo not drawn),10%[8.59 µM],?
COc1ccccc1N1CCN(CCCCNC(=O)c2ccc3ccccc3c2)CC1,4%[17.8 µM],-27%[17.8 µM]
c1ccc(CCc2nc(-c3ccccc3)oc2Nc2ccc3ccccc3c2)cc1,14%[8.59 µM],-22%[8.59 µM]
CC(C)CON=C1C[C@@H](O)[C@@H](O)[C@@H]2[C@H]3C(=O)N(Cc4ccc5c(c4)OCO5)C(=O)[C@@H]3CC[C@@H]12,8%[8.59 µM],-30%[8.59 µM]
NC[C@@H](O)c1ccc(O)c(O)c1,8%,?
O=C(c1ccccc1)[C@@H]1O[C@@H]1c1ccccc1,-19%[8.59 µM],41%[8.59 µM]
C#C[C@]1(O)CC[C@H]2[C@@H]3CCC4=CC(=O)CC[C@@H]4[C@H]3C(=C)C[C@@]21CC,-20%,8%
CNCCC(Oc1ccc(C(F)(F)F)cc1)c1ccccc1 (stereo not drawn),18µM*!,7.1µM*
CC(C(O)c1ccccc1)N(C)CCOC(c1ccccc1)c1ccccc1 (stereo not drawn),14µM*,8.9µM*
O=C(NC1CCN(Cc2ccccc2)CC1)c1ccc(I)cc1,-4%,5%
COc1cccc(-c2cc(=O)c3cc(NC(=O)c4ccc(N(C)C)cc4)ccc3[nH]2)c1,?,4µM*
CCCCCC(=O)N1C[C@H](n2cc(-c3ccc(F)cc3)nn2)[C@@H](O)C[C@H]1c1ccc(C)cc1,-5%,-21%
COc1ccc2cc1Oc1ccc(cc1)CC1c3cc(c(OC)cc3CCN1C)Oc1c(OC)c(OC)cc3c1C(C2)N(C)CC3 (stereo not drawn),11µM*,1.6µM*
Cc1ccc2[nH]c(-c3cccc(F)c3)cc(=O)c2c1,9%,?
COc1ccc(-c2oc3ncnc(N)c3c2-c2ccc(NC(=O)Nc3cc(C(F)(F)F)ccc3F)cc2)cc1,·,13µM*
C[C@H]1[C@@H]2O[C@H]2CCO[C@H]1c1cccc(Br)c1,-6%[8.59 µM],-16%[8.59 µM]
CN1CCCN([C@@H](c2ccccc2)c2ccc(Cl)cc2)CC1,-11%[17.8 µM],11µM*
C=CCN=C1N[C@@H](c2ccccc2)[C@H](C(=O)OC)[C@@H](C)N1CC,5%[8.59 µM],-25%[8.59 µM]
CN1[C@@H]2CC[C@H]1CC(OC(c1ccc(F)cc1)c1ccc(F)cc1)C2 (stereo partly drawn),14µM*,7.9µM*
CCc1ccccc1OC[C@@H](O)CN[C@H]1CCCc2ccccc21,28µM*,8.9µM*
COC(=O)N[C@@H](c1cccc(F)c1)[C@]1(C(=O)OC)CCCC1=O,4%[8.59 µM],3%[8.59 µM]
c1ccc(C[C@@H](c2ccccc2)N2CCCCC2)cc1,-7%,?
C[C@H]1N[S+](=O)([O-])c2cccc(Cl)c2O[C@H]1c1ccccc1,-11%,-21%
Cc1cc(C)c2c(c1)CO[C@H]([C@H](O)CO)[C@H]2C=Cc1ccccc1,-15%[8.59 µM],?
CCN(CC)CCC[C@H](C)Nc1ccnc2cc(Cl)ccc12,24%[17.8 µM],-22%[17.8 µM]
SMILES,LASV entry inh,Marburg entry
Nc1ccc(Cl)cc1,?,-1%[107 µM]
Cc1ccc(F)cc1S(=O)(=O)NCc1nc(N2CCCC2)c2cccc(C)c2n1,-10%,13µM*
CSc1nc(C(=O)N2CCc3c(cnc(C)c3CNC(=O)c3ccc4c(c3)OCO4)C2)cs1,-1%,-13%
CCc1nc(N)nc(N)c1-c1ccc(Cl)cc1,?,14µM*
COC(=O)C1=C(C(=O)OC)[C@@H]2N(Cc3ccccc3)c3ccccc3[C@@]23C[C@@H](C(=O)OC)N(C(=O)Nc2ccc(C(F)(F)F)cc2)C3=N1,-20%[8.59 µM],38%[8.59 µM]
NC(Cc1ccc(O)c(O)c1)C(=O)O (stereo not drawn),-25%,1.6µM*
CSc1nnc(CNC(=O)c2c(-c3ccccc3)noc2C)n1-c1ccc(F)cc1,-15%,8%
CCN1C(=O)N(S(=O)(=O)C(F)(F)F)C(c2ccccc2)C(C(=O)OC)=C1C (stereo not drawn),33%[8.59 µM],-6%[8.59 µM]
O=C(NC(NC(=S)Nc1ccc(F)c([N+](=O)[O-])c1)C(Cl)(Cl)Cl)C(c1ccccc1)c1ccccc1 (stereo not drawn),11µM*,11µM*
COC(=O)[C@H]1O[C@@H](c2c(OC)c(OC)c(C)c(OC)c2OC)[C@H](C)[C@@H](O)[C@@H]1C,2%[8.59 µM],6%[8.59 µM]
O=C(NCc1nnc2n1CCN(Cc1cc(F)cc(F)c1)CC2)c1cccc(F)c1,?,5µM*
Oc1[nH]c2ccccc2c1C=Nc1ccc(-n2cncn2)cc1,-75%,-32%
Cc1cc(C(=O)NCc2nnc3n2CCN(Cc2ccc(C)c(C)c2)CC3)c(C)o1,-14%,-15%
NC[C@H](O)c1ccc(O)c(O)c1,0%,28µM*
COC(=O)N1C2=C(c3ccccc3[C@@H]1CC(=O)O)[C@@H]1O[C@@H](C2)c2ccccc21,-14%[8.59 µM],?
COc1ccc(CNc2nc(NCc3ccc(OC)cc3)c3ncn(C4CCCCC4)c3n2)cc1,?,3.5µM*
CN1CCN(CCCNc2nc3ccc(Oc4ccc(NC(=O)Nc5cc(C(F)(F)F)ccc5F)cc4)cc3[nH]2)CC1,61%,?
O=C1NC(=O)[C@H]2[C@@H]1[C@@H]1C=C[C@H]2C1,-23%,6%
COC(=O)CC1=CO[C@@H](O)[C@@H]2C(CO)=CC[C@@H]12,-11%[8.59 µM],16%[8.59 µM]
COc1cc2c(cc1OC)[C@@H]1O[C@](c3ccsc3)(C2)OC2=C1C(=O)CC(C)(C)C2,-11%[8.59 µM],-12%[8.59 µM]
COCCN1C(=O)NC(CCc2ccccc2)C(C(=O)OC)=C1C (stereo not drawn),6%[8.59 µM],72%[8.59 µM]
COC(=O)[C@@]1(C)CCC[C@@]2(C)c3ccc(O)c(C(C)C)c3CCC21 (stereo partly drawn),11µM*,13µM*
